Screen size: about 94,000 compounds; about 4,000 (4.3%) were called active. A call without a number means that no potency is given here. Another 29% or so got no clear call; they are omitted. Calls follow the shape of the dose curve; as a rule, active = well fitted inhibition curve with a large enough effect; inconclusive = small, poorly fitted or top-dose-only effect; inactive = no such curve, though single readings can be large or run the other way. Many of the other results were omitted from the sample, so actives are more common in it than they were.
Assay: Cytotoxic Profiling in NIH 3T3 Cell Line of Diverse Libraries Using Quantitative High-Throughput Screening; also: nearly all actives have a fitted effect of over 55% in size
Conditions: NIH 3T3 viability, CellTiter-Glo ATP luminescence, 48-72 h; series mostly up to 96.7 µM
Outline: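 First NIH 3T3 cells are plated at 400 cells/well; next compound is pinned in; then plates incubate 48 or 72 hr at 37 °C; finally CellTiter-Glo is added and luminescence read after 10 min.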
In the case of `O=C(Cc1ccsc1)NCC1CCCCC(=O)N1` (stereo not drawn), the Potency was “inactive”.
For `O=C(C1CCN(Cc2ccccc2-c2ccccc2F)CC1)N1CCC(c2ccccc2)CC1`, the Potency was 31.6 µM (active).
In the case of `COc1ccc(Nc2ccnc(N3CCC(C(=O)N4CCN(C(C)=O)CC4)CC3)n2)cc1`, the Potency was “inactive”.
For `COC(=O)N1CCN(C(=O)c2cccc(-c3cccc(OC)c3)c2)CC1`, the Potency was “inactive”.
For `CN(C)CCNC(=O)C(C)(C)Oc1nn(Cc2cccc(Cl)c2)c2ccccc12`, the Potency was 10 µM (active).
For `CC(=O)/C=C/C1=CC(C)(C)COc2ccc(O)cc21`, the Potency was 25.1 µM (active).
In the case of `Cc1cc(C2CCCN2C(=O)c2ccccc2)on1` (stereo not drawn), the Potency was “inactive”.
In the case of `COCC(=O)Nc1nc2c(s1)C[C@@H]1[C@](C)(CO)[C@H](O)CC[C@@]1(C)[C@@H]2CC(=O)NCCN1CCOCC1`, the Potency was “inactive”.
In the case of `O=C(C[C@@H]1CCNC[C@@H]1Cc1cc(-c2ccc(F)cc2)on1)NCCN1CCOCC1`, the Potency was “inactive”.
With `CC(C)CNC(=O)C1CCCN(c2nccc(Nc3ccccc3F)n2)C1` (stereo not drawn) the Potency was 44.7 µM (active).
For `COc1ccc(N2CCN(C3CCCN(CC(=O)N(C)C(C)C)C3)CC2)cc1` (stereo not drawn), the Potency was “inactive”.
For `Cc1ccc(C2Cn3nnc(-c4noc(-c5ccccc5C)n4)c3CO2)cc1` (stereo not drawn), the Potency was “inactive”.
In the case of `O=C(NC1CCN(c2cc(-c3ccccc3)[nH]n2)CC1)c1cccs1`, the Potency was “inactive”.
For `C[C@]1(CO)[C@H]2Cc3sc(NC(=O)C4CCC4)nc3[C@@H](CC(=O)N3CCCCC3)[C@]2(C)CC[C@H]1O`, the Potency was “inactive”.
For `Cc1oc2c(c1C(=O)NCCN1CCCC1)CN(Cc1ccc(F)cc1)CC2`, the Potency was “inactive”.
In the case of `N#Cc1ccc(CN2CCC3(COc4ncccc4[S+](=O)([O-])N3)C2)cc1` (stereo not drawn), the Potency was “inactive”.
In the case of `O=C(NCC1CCN(c2cc(-c3ccc(Cl)cc3)[nH]n2)CC1)c1ccc2nc[nH]c2c1`, the Potency was 35.5 µM (active).
In the case of `Cc1ccc(-n2nc3n(c2=O)CCN(C(=O)Cc2ccccn2)C3)cc1`, the Potency was “inactive”.
With `O=C(Cc1ccc(F)cc1)NC1CCN(c2nc3ncccc3o2)C1` (stereo not drawn) the Potency was “inactive”.
With `Cc1noc(-c2cccc(OC3CN(C(=O)CN4C(=O)CCC4=O)C3)c2)n1` the Potency was “inactive”.
With `COc1ccccc1NC(=O)Cn1c(C)cc2nc3n(c(=O)c21)CCC3` the Potency was “inactive”.
In the case of `O=C(c1ccnc(-c2nnc3ccc(N4CCOCC4)nn23)c1)N1CCCCC1`, the Potency was 20 µM (active).
With `COc1ccc(-c2ccccc2C(=O)N2CCC(NC(=O)Cc3ccc(F)cc3)CC2)nn1` the Potency was “inactive”.
For `CCOC(=O)C1=CN(CC(=O)NCCc2ccc(Cl)cc2)S(=O)(=O)N=C1C`, the Potency was “inactive”.
For `CN(C(=O)c1ccccc1)C1CCc2ccccc21` (stereo not drawn), the Potency was “inactive”.
With `CCOc1ccccc1NC(=O)Cn1c(N2CCOCC2)nc(CC)cc1=O` the Potency was “inactive”.
With `CN1CCC(NC(=O)C2CCCN(S(=O)(=O)c3ccccc3)CCC(=O)NCC2)CC1` (stereo not drawn) the Potency was “inactive”.
For `Cn1ccnc1CN1CCCC(CCC(=O)Nc2ccccc2F)C1` (stereo not drawn), the Potency was “inactive”.
In the case of `Cc1cc(N2CCC3(CC2)CC(c2ccccc2)C(=O)N3C)ncn1` (stereo not drawn), the Potency was 79.4 µM (active).
In the case of `CNC(=O)[C@H]1C[C@H](Oc2ccccc2)CN1C(=O)c1cc(-c2ccccc2)n[nH]1`, the Potency was “inactive”.
In the case of `O=C1NCCN(Cc2ccccc2)C1CC(=O)N1CCN(c2ccccc2)CC1` (stereo not drawn), the Potency was “inactive”.
For `CN(Cc1nccn1C)C(=O)c1cc(CN2CCC(Cc3ccccc3)CC2)on1`, the Potency was “inactive”.
For `O=C1NCCCCCN(C(=O)NCCc2ccccc2)[C@H]2CCC[C@@H]12`, the Potency was “inactive”.
In the case of `Cc1ncnc(N2CCC(Oc3ccc4ccccc4c3)(C(=O)O)CC2)c1C`, the Potency was “inactive”.
In the case of `COc1ccc(-c2cc(-c3cnc4[nH]ccc4c3)cn3cncc23)cn1`, the Potency was 39.8 µM (active).
For `Cn1c(=O)[nH]cc(CC(=O)N2CCCC(c3cccc(C(=O)O)c3)C2)c1=O` (stereo not drawn), the Potency was “inactive”.
In the case of `O=C(C1CCN(Cc2ccccc2-c2cccnc2)CC1)N1CCN(Cc2ccccc2)CC1`, the Potency was “inactive”.
For `CCn1nc(C)cc1C(=O)N[C@H]1[C@H](O)[C@H](O)C[C@@H]1c1cccnc1`, the Potency was “inactive”.
In the case of `Cc1noc(C)c1[S+](=O)([O-])N1CCC2(CC(C(C)C)=NO2)C1` (stereo not drawn), the Potency was “inactive”.
For `Cc1c[nH]c(CN2CCCC(CCc3ccc(F)cc3F)C2)c(C)c1=O` (stereo not drawn), the Potency was 50.1 µM (active).
With `COC[C@H]1NC(=O)CC[C@H]1C(=O)NCc1cccc(C(F)(F)F)c1` the Potency was “inactive”.
With `CN(c1ccccc1)c1cc(=O)c2ccnc(-c3ccc(CO)cc3)c2o1` the Potency was 8.91 µM (active).
In the case of `COc1ccccc1N1CCN(C(=O)C[C@@H]2C[C@@H](C(C)C)[C@H](CO)C=C2C)CC1`, the Potency was 100 µM (active).
In the case of `CCCN1CC(Oc2ccc(-c3noc(C4CC4)n3)cc2)C1`, the Potency was “inactive”.
In the case of `COc1ccc(C2Cn3cnc(-c4nc(-c5ccc(OC)cc5OC)no4)c3CO2)cc1` (stereo not drawn), the Potency was 20 µM (active).
With `CN1C(=O)c2cccn2CC1C(=O)NC1CCN(Cc2ccccc2)CC1` (stereo not drawn) the Potency was “inactive”.
For `O=C(NCc1ccc2c(c1)OCO2)C1CN(C2CCCCC2)C(=O)N1` (stereo not drawn), the Potency was “inactive”.
For `COCc1cc(C[C@@H]2CC[C@H](O)[C@@H](CN(CC3CCCCC3)CC3CCCCC3)O2)no1`, the Potency was “inactive”.
For `CN(C)S(=O)(=O)N1CCCOCCNC(=O)[C@@H]2CCC[C@@H]21`, the Potency was “inactive”.
For `COCCNC(=O)C(C)[C@@H]1CC[C@@]2(C)CC[C@H](NC(=O)c3ccccc3)[C@@H](C)[C@@H]2[C@H]1O` (stereo partly drawn), the Potency was “inactive”.
For `Cc1cccc(CC(=O)N2C[C@@H](CO)[C@H](c3ccccn3)C2)c1`, the Potency was “inactive”.
For `CC(C)C[C@@H]1N[C@H](C(=O)NC(C)C)Cc2c[nH]c3cccc1c23`, the Potency was 100 µM (active).
In the case of `O=C(c1cccnc1)N1CCN(c2cc(-c3ccccc3)[nH]n2)CC1`, the Potency was “inactive”.
With `COc1ccc(C(=O)N2CCC(N3C[C@H](O)C[C@H]3C(=O)NC3CCCCC3)CC2)cn1` the Potency was “inactive”.
With `O=C(Cc1ccc(F)cc1)N1CCOCC2(CN(Cc3ccccc3)C2)C1` the Potency was 35.5 µM (active).
With `COc1ccc(C(=O)NC[C@@H]2C=C(C)[C@H](Cc3nnc(-c4cncn4C)o3)C[C@H]2C(C)C)cc1` the Potency was 25.1 µM (active).
In the case of `CC(C)N(C)Cc1nnnn1CC(=O)NCc1ccc2nonc2c1`, the Potency was “inactive”.
For `O=C(NCc1nc(-c2cccc(F)c2)c(-c2ccccn2)[nH]1)[C@@H]1CCCN1`, the Potency was “inactive”.
For `Cc1nn(-c2ccc(C(C)(C)C)cc2)c(C)c1[C@@H]1C=C[C@@H](NC(=O)c2ccco2)C1`, the Potency was 35.5 µM (active).
For `COCC(=O)Nc1ccc([C@@H](O)[C@H]2COCC(=O)N2Cc2ccc(C(F)(F)F)cc2)cc1`, the Potency was “inactive”.
With `CC(C)(C)NC(=O)N1CCCC(c2nc(CCOCC3CCOCC3)no2)C1` (stereo not drawn) the Potency was “inactive”.
For `CCCN1CCN(C(=O)C2CCCN(c3cnn(Cc4ccccc4)c(=O)c3)C2)CC1` (stereo not drawn), the Potency was “inactive”.
With `Cn1nccc1C(=O)NC1CCCN(c2cc(-c3ccc(F)cc3)[nH]n2)C1` (stereo not drawn) the Potency was “inactive”.
For `COC1CCOC2(CCN(C(=O)NCc3ccc(C)cc3)CC2)C1` (stereo not drawn), the Potency was “inactive”.
In the case of `CN(CCO)CC1(O)CCCN(Cc2ccccc2F)C1=O` (stereo not drawn), the Potency was “inactive”.
In the case of `O=C(NCCc1noc(-c2ccccc2)n1)C1CC1`, the Potency was “inactive”.
With `c1ccc(CN2CCNc3cc(NCc4cccnc4)ncc3C2)cc1` the Potency was 50.1 µM (active).
In the case of `O=c1cc(N2CCOCC2)oc2c(NCc3ccncc3)nccc12`, the Potency was 44.7 µM (active).
In the case of `O=C(c1ccoc1)N1CCCC(c2nc(CCOCC3CCCC3)no2)C1` (stereo not drawn), the Potency was “inactive”.
For `Cc1ccc(F)cc1S(=O)(=O)N1CCn2c(nn(CC3CC3)c2=O)C1`, the Potency was “inactive”.
With `CC(=O)N1CCC(C(=O)NCC2CCN(c3cc(-c4ccc(C)cc4)[nH]n3)CC2)CC1` the Potency was “inactive”.
With `O=C(c1cnccn1)N1CCC[C@H](n2c(=O)n(CC3CC3)c3cccnc32)C1` the Potency was “inactive”.
For `Cc1noc(C)c1[S+](=O)([O-])N1CC(Oc2ccc(F)c(F)c2)C1`, the Potency was “inactive”.
With `COc1ccc(-c2cc(C[C@H]3CNCC[C@H]3CC(=O)NCCN(C)C)no2)cc1` the Potency was “inactive”.
In the case of `CN1[C@@H](CCC(=O)N2CCOCC2)CNC(=O)[C@@H]2[C@H]1CCN2Cc1ccc(S(C)(=O)=O)cc1`, the Potency was “inactive”.
For `CC(C)(C)c1csc(NC(=O)c2ccc3c(c2)OCCN(C2CCC2)C3)n1`, the Potency was 79.4 µM (active).
For `O=C(c1ccc(Cl)cc1)N1CCCN(CCn2nc3n(c2=O)CCCC3)CC1`, the Potency was “inactive”.
For `O=C(Cn1c2c(c(=O)n1Cc1ccccc1)CCN(Cc1ccccc1)C2)NCc1cccc(Cl)c1`, the Potency was “inactive”.
With `Cc1ccc(CNC(=O)C2CCN(C(=O)c3ncn4c3COC(c3ccc(F)cc3)C4)CC2)cc1` (stereo not drawn) the Potency was “inactive”.
With `O=c1[nH]c(C2CCN(Cc3ccccc3)CC2)nc2ccc(F)cc12` the Potency was “inactive”.
With `O=C(c1ccc(Cl)cc1)N1CCCC2(CNc3ncccc3[S+](=O)([O-])N2)C1` (stereo not drawn) the Potency was “inactive”.
With `COc1nccnc1NC1CCN(C(=O)CCc2ccccc2)CC1` the Potency was “inactive”.
For `CN(C)C[C@@H]1CN(C)C[C@H]1NC(=O)c1cnn(C)c1`, the Potency was “inactive”.
For `O=C(c1ccccc1Cl)N1CCC(c2nc(-c3cccnn3)no2)CC1`, the Potency was “inactive”.
In the case of `Cc1noc(C2CC3(CCN(C(=O)c4sc(C)nc4C)CC3)CN2C)n1` (stereo not drawn), the Potency was “inactive”.
With `COc1cccc(NC(=O)c2ccc3c(c2)NC(C)(COc2ccccc2)CO3)c1` (stereo not drawn) the Potency was 39.8 µM (active).
For `O=C1NCc2ccccc2CC12CCN(Cc1ccc(O)cc1)CC2`, the Potency was “inactive”.
For `Cc1ccccc1C(=O)N1CCC2(CC1)OCC(C(=O)N1CCOCC1)N2C(=O)c1cccc(F)c1` (stereo not drawn), the Potency was “inactive”.
With `CC(=O)Nc1ccc(NC(=O)Cn2nc3c(cc2=O)CCCCC3)cc1` the Potency was “inactive”.
In the case of `Cc1noc(C)c1S(=O)(=O)NCC1Cn2cccc2C(=O)N1C` (stereo not drawn), the Potency was “inactive”.
For `COc1ccccc1C(=O)N1CCC2(C1)C(=NC1CCCCC1)NC(=O)N2c1cccnc1` (stereo not drawn), the Potency was “inactive”.
In the case of `CN1CCN([C@H]2CCN(C(=O)Cc3cccc(O)c3)C[C@H]2CCCO)CC1`, the Potency was “inactive”.
For `CC#CCn1cc2c3c(cccc31)[C@H](CC(C)C)N[C@H](C(=O)NCc1ccccc1OC)C2`, the Potency was 31.6 µM (active).
For `Cc1cc(=O)n(CC(=O)Nc2cccc(Cl)c2C)c(N2CCc3ccccc3C2)n1`, the Potency was “inactive”.
In the case of `O=C(Cn1ccnc1)N1CCC(c2noc(-c3ccncc3)n2)C1` (stereo not drawn), the Potency was “inactive”.
With `COc1ccc(CCNC(=O)c2nnn3cc(-c4ccccc4)[nH]c(=O)c23)cc1OC` the Potency was “inactive”.
For `COc1ccc(-c2[nH]nc3ncc(-c4cn[nH]c4)nc23)cc1F`, the Potency was “inactive”.
With `CC1=C[C@@H](CN2CCC(O)CC2)[C@H](C(C)C)C[C@H]1Cc1nnc(-c2ccccc2F)o1` the Potency was 112 µM (active).

Reference: PubChem BioAssay AID1345082 (National Center for Advancing Translational Sciences (NCATS), 2018)
Potency is read from the fitted curve at half-maximal effect.
